Compounds with a hit are over-represented: about 11% of the library has one in this group of screens.
NPR1 antag: antagonists of human natriuretic peptide receptor Npr1 | Potency, µM (titrated, usually from 46.3 µM), usual class: inhibitors | AID 1347048 | HEK293 hNpr1 GloSensor cGMP, ANP-stimulated luminescence | 1.6% of 76,000 active; calls by dose curve; also: nearly all actives have a fitted effect of over 60% in size
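HEK293 cells stably expressing human Npr1 and cGMP GloSensor pGS-40F, loaded 2 h with 2% GloSensor reagent, given compound 30 min at room temperature. Luminescence read before and 20 min after 0.1 nM hNppA.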
NIH3T3 tox: kills NIH 3T3 cells | 4.3% of 94,000 active | Potency, µM (series often up to 96.7 µM), actives largely listed as inhibitors | NIH 3T3 viability, CellTiter-Glo ATP luminescence, 48-72 h | AID 1345082; also: nearly all actives have a fitted effect of over 55% in size
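ATP-dependent luminescence (CellTiter-Glo) served as the viability signal for NIH 3T3 cells treated with compound for 48 or 72 hr at 37 °C.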
HEK cytotox: HEK 293 cell cytotoxicity. HEK 293 viability, ATP luminescence (CellTiter-Glo), 48-72 h. Potency, µM (series often up to 115 µM), most hits filed as inhibitors. 6.6% of 94,000 active; also: nearly all actives have a fitted effect of over 60% in size
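HEK 293 cells seeded at 250 cells/well were exposed to compound for 48 or 72 hr at 37 degree Celsius. Viability taken as ATP content by CellTiter-Glo luminescence.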
FLuc inh: blocks purified firefly luciferase enzyme activity. purified P. pyralis luciferase, luminescence, biochemical. Potency, µM (titrated, usually from 115 µM), usual class: inhibitors. 2.5% of 76,000 active. AID 1347043; also: nearly all actives have a fitted effect of over 65% in size
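Luminescence read by CCD imager after adding enzyme (10nM final) to wells holding compound, titrated in qHTS. Substrates 10uM each D-luciferin and ATP; buffer 50mM Tris acetate pH 7.5, 10mM Mg acetate, Tween-20, BSA.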
Each line names hits and unclear results; the compound was inactive in the other large screens. Unless noted, calls follow the shape of the dose curve; as a rule, active = well fitted curve in the direction sought with a large enough effect; inconclusive = small, poorly fitted or top-dose-only effect, or another doubt; inactive = no such curve, though single readings can be large; an effect the other way counts as inactive or inconclusive.

CCOC(=O)c1oc2ccc(S(=O)(=O)NCC3Cn4cccc4C(=O)N3C)cc2c1C (stereo not given)	NPR1 antag inconclusive, HEK cytotox 40µM
CN1C(=O)N(C)C2(CCN(CCOc3ccc(F)cc3)C2)C1=O (stereo not given)	none
Cc1cc(CNC(=O)Cc2nonc2C)c2[nH]c(-c3ccccc3)c(C)c2c1	HEK cytotox inconclusive, FLuc inh 10µM
CC(C)(C)c1cc(C[C@@H]2C[C@H](NCc3ccccn3)C2(C)C)no1	NPR1 antag inconclusive, NIH3T3 tox 50.1µM, HEK cytotox 50.1µM
CN(Cc1cccnc1)c1nc2c(c(=O)[nH]1)CCN(Cc1ccc(F)cc1F)CC2	NIH3T3 tox inconclusive, HEK cytotox inconclusive
CCn1cc(CN(C)C(=O)[C@H]2CN(Cc3ccccc3)C[C@H]2C(=O)O)c(C)n1	none
CS(=O)(=O)N1CCC2(CC1)CN(c1cccc(F)c1)C2c1ccccc1 (stereo not given)	NIH3T3 tox inconclusive, HEK cytotox 13µM (no result: NPR1 antag, FLuc inh)
O=C(CN1C(=O)NC(c2ccc(Cl)cc2)C2=C1COC2=O)Nc1cc(F)cc(F)c1 (stereo not given)	NIH3T3 tox 25µM, HEK cytotox 25µM
CN1c2cc(C(=O)Nc3cccc(OC(F)(F)F)c3)ccc2C(=O)N2CCCCC21 (stereo not given)	NPR1 antag inconclusive, NIH3T3 tox inconclusive, HEK cytotox 18µM, FLuc inh inconclusive
Cn1ccnc1CN1C(=O)CO[C@H]2CN(CCCc3ccccc3)C[C@H]21	NIH3T3 tox 112µM, HEK cytotox inconclusive
O=C(NC1CCCCCCC1)C1CCCN(C2CCN(Cc3ccncc3)CC2)C1 (stereo not given)	HEK cytotox inconclusive
CC(C)(C)OC(=O)NCCCC(=O)N1CCC(n2c(=O)[nH]c3ccccc32)CC1	NPR1 antag 20µM, HEK cytotox inconclusive
CCN1c2cc(C(=O)Nc3cccc(OC)c3)ccc2C(=O)N2CCCCC21 (stereo not given)	NIH3T3 tox inconclusive, HEK cytotox 45µM
CN(Cc1ccccc1)CC1(O)CCCN(CCCc2ccccc2)C1=O (stereo not given)	NIH3T3 tox inconclusive, HEK cytotox inconclusive
COc1ccc(-c2ccc3ncc(Nc4cccc(F)c4)n3n2)cc1OC	NIH3T3 tox inconclusive, HEK cytotox 63µM
O=C(c1ccncc1)N1CCC(n2cc(-c3nc(-c4ccccc4)no3)nn2)CC1	NIH3T3 tox 32µM, HEK cytotox inconclusive, FLuc inh inconclusive
CCOC(=O)[C@@H]1[C@@H](OC)C(=O)N(C)C12CCN(C(=O)OCC(C)C)CC2	NIH3T3 tox inconclusive (no result: NPR1 antag, FLuc inh)
CCn1nc(C)c(-c2cc(C(=O)N3CCC(CCOc4ccccc4OC)C3)no2)c1C (stereo not given)	NIH3T3 tox inconclusive, HEK cytotox 45µM
CC(C)(C)C(=O)NC1CCN(c2ccnc3ccnn23)C1 (stereo not given)	none (no result: NPR1 antag, FLuc inh)
COc1ccc(CNC(=O)C2CCN(C(=O)c3ncn4c3COC(c3ccccc3)C4)CC2)cc1 (stereo not given)	FLuc inh 16µM
O=C(NCc1ccc(F)cc1)C1CCCN(c2nccc(Nc3ccccc3F)n2)C1 (stereo not given)	NIH3T3 tox 28µM, HEK cytotox inconclusive (no result: NPR1 antag, FLuc inh)
Clc1ccccc1Cc1nc(-c2ccc(OC3CCNC3)cc2)no1 (stereo not given)	NIH3T3 tox 13µM, HEK cytotox 18µM, FLuc inh inconclusive
COCc1ccc(C(=O)NCc2cc(C)cc3c(C)c(C)[nH]c23)o1	NIH3T3 tox inconclusive, HEK cytotox inconclusive
O=C1Nc2ccccc2C12CCN([S+](=O)([O-])c1ccsc1)CC2	HEK cytotox 45µM
CCc1cc(=O)n(CC(=O)Nc2cccc(SC)c2)c(N2CCOCC2)n1	HEK cytotox inconclusive
Cc1ccc(-c2noc([C@@H]3C[C@H](NS(=O)(=O)c4ccc(Cl)cc4)CN3C)n2)cc1	NPR1 antag inconclusive, NIH3T3 tox inconclusive, HEK cytotox 79µM, FLuc inh 22µM
COCCN(C)C(=O)c1ccc2c(c1)NC(C)(COc1cccnc1)CO2 (stereo not given)	NPR1 antag inconclusive, NIH3T3 tox inconclusive, HEK cytotox inconclusive
Cc1nc(C)c(C(=O)N2CC(Oc3ccc(-c4noc(-c5ccccc5)n4)cc3)C2)s1	NPR1 antag inconclusive, FLuc inh inconclusive
O=C(CNC(=O)c1cccc(-c2ccsc2)c1)NCc1ccc(F)cc1F	HEK cytotox inconclusive (no result: NPR1 antag, FLuc inh)
Cc1ccc(NC(=O)C2CCc3nnc(CN[S+](=O)([O-])c4ccccc4Cl)n32)cc1 (stereo not given)	NIH3T3 tox inconclusive (no result: NPR1 antag, FLuc inh)
Cc1ccc2nc(C(C)NC(=O)c3cnc(-c4ccccn4)[nH]c3=O)[nH]c2c1 (stereo not given)	NIH3T3 tox inconclusive, HEK cytotox 25µM
Cc1cnc(CC2CCN(C(=O)Nc3ccc4c(c3)OCCO4)C2)n1C1CC1 (stereo not given)	none (no result: NPR1 antag, FLuc inh)
c1ccc(CNc2cc3c(cn2)CN(Cc2cccnc2)CCN3)cc1	none
Cc1ccc(-n2nc(C)c([C@@H]3C=C[C@@H](NCc4ccc(F)cc4)C3)c2C)cc1Cl	NIH3T3 tox inconclusive, HEK cytotox 32µM, FLuc inh 45µM
Cc1ccc(Nc2ccnc(N3CCC(NC(=O)c4ccccc4Cl)CC3)n2)cc1	NIH3T3 tox 40µM, HEK cytotox 45µM (no result: NPR1 antag, FLuc inh)
COc1cccc(N2CCN(C(=O)c3ccc4c(c3)N(C)C3CCCCCN3C4=O)CC2)c1 (stereo not given)	HEK cytotox 50µM
O=C1COCC2(CN(c3ccc(C(F)(F)F)cn3)C2)CN1c1ccc(F)cc1	NIH3T3 tox inconclusive, HEK cytotox inconclusive
O=C(NCCc1ccccc1F)c1ccc2oc(-c3ccccn3)nc2c1	none (no result: NPR1 antag, FLuc inh)
Cc1nn(-c2ccccc2)c(C)c1[C@@H]1C=C[C@@H](NCc2cccc(C#N)c2)C1	NIH3T3 tox inconclusive, HEK cytotox 63.1µM
O=C(NC1CC1)c1cc2n(n1)CC(c1ccc3c(c1)OCO3)OC2 (stereo not given)	NIH3T3 tox inconclusive
COc1cccc(C(=O)N2CCC3(CC2)CCN(Cc2cccs2)c2ccccc2O3)c1	NIH3T3 tox inconclusive, HEK cytotox inconclusive
O=C(C1CCCN1[S+](=O)([O-])c1cccc(C(F)(F)F)c1)N1CCC(N2CCOCC2=O)CC1 (stereo not given)	none (no result: NPR1 antag, FLuc inh)
CN(C)S(=O)(=O)N1CCC(CCc2nc(C3CCOCC3)no2)CC1	HEK cytotox inconclusive (no result: NPR1 antag, FLuc inh)
O=C(CN1C(=O)NC(c2ccc(Cl)cc2)C2=C1COC2=O)Nc1ccc2c(c1)OCO2 (stereo not given)	NIH3T3 tox inconclusive, HEK cytotox inconclusive
COc1ccccc1-n1c(=O)c(C(=O)Nc2ccccc2Cl)nc2cccnc21	none (no result: NPR1 antag, FLuc inh)
O=C(Cc1cccc(Cl)c1)NC1CCC(Cc2cccc(-c3cccs3)c2)CC1 (stereo not given)	HEK cytotox inconclusive (no result: NPR1 antag, FLuc inh)
O=C(NCCO)c1ccc(-c2ncc3cnc(C4=CCOCC4)cn23)cc1	NIH3T3 tox inconclusive
CC1(C)[C@H](Cc2cc(CCO)on2)C[C@@H]1NC1CCOCC1	none
O=C(c1ccc(Cl)cc1)N1CCC(n2cc(-c3nc(-c4ccccc4)no3)nn2)C1 (stereo not given)	NPR1 antag inconclusive, HEK cytotox 22µM, FLuc inh inconclusive
N#Cc1ccc(C(=O)N2CCC3(CC2)NC(=O)N(Cc2ccc(Cl)cc2)C3=O)cc1	NPR1 antag inconclusive, NIH3T3 tox 16µM, HEK cytotox inconclusive
COc1cccc(CNC(=O)c2c[nH]c3ncccc23)c1	NIH3T3 tox inconclusive, FLuc inh 40µM
COc1cccc(CNC(=O)c2ccc3c(c2)N(C(=O)c2ccc(F)cc2)CC3)c1	NIH3T3 tox inconclusive, HEK cytotox inconclusive
COc1cccc(-c2cc(C3CCN(S(=O)(=O)c4ccc(F)cc4F)CC3)[nH]n2)c1	NPR1 antag inconclusive, NIH3T3 tox inconclusive, HEK cytotox 25µM

Screening results (PubChem BioAssay)
